Screening data (PubChem)
KB-3-1 cytotox – kills parental KB-3-1 adenocarcinoma cells; Potency, µM (highest dose often 46.1 µM), actives largely listed as cytotoxic; 400,000 tested, 1.4% active; KB-3-1 viability, CellTiter-Glo ATP luminescence, 72 h; also: nearly all actives have a fitted effect of over 60% in size
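Luminescent ATP read-out (CellTiter-Glo) measures survival of drug-naive KB-3-1 cells after 72 h compound exposure at 37 °C. Titration series was screened from lowest to highest concentration, with DMSO vehicle plates as background controls.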
KB-V1 cytotox – KB-V1 MDR subline cytotoxicity | 400,000 tested, 3.4% active | Potency, µM (series often up to 46.1 µM), usual class: cytotoxic | KB-V1 MDR cells viability, CellTiter-Glo, 72 h; also: nearly all actives have a fitted effect of over 60% in size
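Luminescent ATP read-out (CellTiter-Glo, 10 min) measures survival of drug-selected KB-V1 MDR cells after 72 h, 37 degrees C compound exposure. Medium: phenol-red-free DMEM, 10% FBS. Values from fitted concentration-response curves.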
HT1080-NT tox – kills 2HG-producing HT-1080-NT fibrosarcoma cells. HT-1080-NT fibrosarcoma viability, CellTiter-Glo ATP luminescence, 48 h. Potency, µM (top dose mostly 46.1 µM), hits mostly cytotoxic. 360,000 tested, 1.6% active;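 also: NT is the 2HG producing partner of a matched IDH1 knockdown line; nearly all actives have a fitted effect of over 55% in size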
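Viability by CellTiter-Glo luminescence after 48 h compound exposure at 37C of HT-1080-NT cells (750/well, RPMI, 5% FBS). % activity scaled between DMSO wells and medium-only wells, then curve-fitted and categorized by curve class.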
HT1080 IDH1KD tx – kills HT-1080 cells with IDH1 knockdown; HT-1080 IDH1 knockdown viability, ATP luminescence, 48 h; Potency, µM (top dose mostly 46.1 µM), most hits filed as cytotoxic; 360,000 tested, 2% active; AID 686971
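CellTiter-Glo luminescence after 48 h compound exposure at 37 degrees C of IDH1-knockdown HT-1080 cells in 5% FBS RPMI. %Activity scaled between DMSO wells and cell-free media wells, with curves fitted and assigned curve classes.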
IL-1B inflam inh – inflammasome signaling inhibition, IL-1 beta readout. 360,000 tested, 4.7% active. THP-1 LPS/ATP IL-1B secretion, AlphaLISA, 16 h; hits give low values. activity change, % at 57.5 µM; in the data active = activity change below about -50%; inconclusive = mostly about -30% to -49%
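Secreted IL-1B measured by AlphaLISA bead assay after 16 h compound exposure of THP-1 cells; compounds (final up to 57.5 uM) added 1 h before LPS (250 ng/mL) and ATP (1.25 mM) stimulation; lower signal means less secretion.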
Numbers stand for hits; [ ] = dose if it differs, or a comment. In the library only some 8.8% were active in any assay of this set; here they are far more common. Unless noted, calls follow the shape of the dose curve; as a rule, active = well fitted curve in the direction sought with a large enough effect; inconclusive = small, poorly fitted or top-dose-only effect, or another doubt; inactive = no such curve, though single readings can be large; an effect the other way counts as inactive or inconclusive.

Results for COc1ccc(OC)c(NC(=O)c2cc3c(n(-c4ccc(Cl)cc4)c2=O)CC(C)(C)CC3=O)c1 ?
KB-3-1 cytotox: inactive; KB-V1 cytotox: inactive

How did C#C[C@]1(OC(C)=O)CCC2C3CCC4=CC(=O)CC[C@@H]4C3CC[C@@]21C (stereo partly drawn) do in these assays?
KB-3-1 cytotox: inconclusive; KB-V1 cytotox: 9.2µM; HT1080-NT tox: inactive; HT1080 IDH1KD tx: inactive; IL-1B inflam inh: inactive

How did CCOC(=O)c1c(NC(=O)CN2C(=O)NC3(CCCCC3C)C2=O)sc(C)c1C (stereo not drawn) do in these assays?
KB-3-1 cytotox: inactive; KB-V1 cytotox: inconclusive; HT1080-NT tox: inactive; HT1080 IDH1KD tx: inactive; IL-1B inflam inh: inactive

Results for O=C(CSc1nnc(-c2ccccc2)n1Cc1ccco1)Nc1ccc(S(=O)(=O)N2CCCC2)cc1 ?
KB-3-1 cytotox: inactive; KB-V1 cytotox: inactive; HT1080-NT tox: inactive[9.24 µM]; HT1080 IDH1KD tx: 7.08µM; IL-1B inflam inh: inconclusive

How did COc1cc2c(NC3CCN(C)CC3)nc(N3CCCN(C)CC3)nc2cc1OCc1ccccc1 do in these assays?
HT1080-NT tox: 10µM; HT1080 IDH1KD tx: 6.3µM

What do the screens show for `CC(O)COc1ccc(/C(=N/O)c2ccccc2)cc1` (stereo not drawn)?
KB-3-1 cytotox: inactive; KB-V1 cytotox: inactive; HT1080-NT tox: inactive; HT1080 IDH1KD tx: inactive; IL-1B inflam inh: inactive

How did CC(=O)N1CCC(N(Cc2ccc(C)o2)C(=O)Nc2ccc(C)cc2)CC1 do in these assays?
KB-3-1 cytotox: inactive; KB-V1 cytotox: inactive

How did COc1cccc(/C=C2\NC(=O)NC2=O)c1O do in these assays?
KB-3-1 cytotox: inactive; KB-V1 cytotox: inactive; HT1080-NT tox: inactive; HT1080 IDH1KD tx: inactive; IL-1B inflam inh: -50.4

What do the screens show for `CCc1ccc(C(=O)NC(=S)Nc2ccc(N3CCOCC3)cc2)cc1`?
KB-3-1 cytotox: inactive; KB-V1 cytotox: 18µM; HT1080-NT tox: inactive; HT1080 IDH1KD tx: inactive; IL-1B inflam inh: inactive

What do the screens show for `CCOC(=O)N1CCN(C(=O)C[C@@H]2C[C@@]3(C(=O)OC)CC(C)(C)CC=C3N(Cc3cccc4ccccc34)C2=O)CC1`?
KB-3-1 cytotox: inactive; KB-V1 cytotox: 18µM; HT1080-NT tox: inconclusive; HT1080 IDH1KD tx: inconclusive; IL-1B inflam inh: inactive

Results for Cc1ccc(O)c(N=Nc2nccs2)c1 ?
KB-3-1 cytotox: inactive; KB-V1 cytotox: inactive; HT1080-NT tox: inconclusive; HT1080 IDH1KD tx: inconclusive; IL-1B inflam inh: inactive

How did CCCN(CC(=O)Nc1ccccc1C)C(=O)c1ccc(N2CCCC(C)C2)c([N+](=O)[O-])c1 (stereo not drawn) do in these assays?
KB-3-1 cytotox: inactive; KB-V1 cytotox: inactive; HT1080-NT tox: inactive; HT1080 IDH1KD tx: inactive; IL-1B inflam inh: -71

How did CCOC(=O)c1sc(N(Cc2ccccc2)C(=O)COC(=O)c2ccccc2O)nc1C do in these assays?
KB-3-1 cytotox: inactive; KB-V1 cytotox: inactive; HT1080-NT tox: inactive; HT1080 IDH1KD tx: inactive; IL-1B inflam inh: inactive

What do the screens show for `O=C(C1CCCN(S(=O)(=O)c2ccc(Br)cc2)C1)N1CCN(Cc2ccccc2)CC1` (stereo not drawn)?
KB-3-1 cytotox: inconclusive; KB-V1 cytotox: inactive; HT1080-NT tox: inactive; HT1080 IDH1KD tx: inactive; IL-1B inflam inh: -52

Results for CCN1C(=O)C(=O)N(CC(=O)N2CCC(C)Sc3ccccc32)C1=O (stereo not drawn) ?
KB-3-1 cytotox: inactive; KB-V1 cytotox: inactive; HT1080-NT tox: inactive[9.24 µM]; HT1080 IDH1KD tx: inactive; IL-1B inflam inh: inactive

What do the screens show for `Cc1ccc(Cl)cc1N1CCN(Cc2nnnn2Cc2ccco2)CC1`?
KB-3-1 cytotox: inconclusive; KB-V1 cytotox: inconclusive; HT1080-NT tox: inactive; HT1080 IDH1KD tx: inactive; IL-1B inflam inh: inconclusive

What do the screens show for `O=C(Nc1cccc(-c2cccc(F)c2)c1)C1CCN(C2CCOCC2)CC1`?
KB-3-1 cytotox: inactive; KB-V1 cytotox: inactive; HT1080-NT tox: inconclusive; HT1080 IDH1KD tx: inactive; IL-1B inflam inh: inactive

How did Nc1cc(N)nc(SCCOc2ccccc2F)n1 do in these assays?
KB-3-1 cytotox: inactive; KB-V1 cytotox: 23.1µM; HT1080-NT tox: inactive; HT1080 IDH1KD tx: inactive; IL-1B inflam inh: inactive

Results for COc1ccc(NC(=O)Nc2cccs2)cc1Cl ?
KB-3-1 cytotox: inactive; KB-V1 cytotox: inactive; HT1080-NT tox: inactive; HT1080 IDH1KD tx: inactive; IL-1B inflam inh: -52
